Activity calls are given as the source filed them. Entries that show only a call come without a potency. The call rests on the fitted dose curve; in most records, active means well fitted curve in the direction sought with a large enough effect in the repeat runs; inconclusive means weak or mixed curves; inactive means flat fitted curve, though single readings scatter.

Here are results for 39 molecules from PubChem BioAssay (Tox21).

The nature of one assay: qHTS assay to test for compound auto fluorescence at 535 nm (green) in HepG2 cells (AID 720675). To be noted: green autofluorescence 485/535 nm, 1 h; series mostly up to 46 µM. (In general: In qHTS, concentration-response curves come from the screen itself.)
`CCCCCCCCCCCCOCCCN`: the Potency entry is “inactive”.
Turning to `O=C(O)C1CCCN1` (stereo not given), the Potency entry is “inactive”.
On to `CCCCC/C=C\C/C=C\C/C=C\CCCCC(=O)O`, for which the Potency entry was “inactive”.
For the molecule `O=S(=O)(O)c1cc(O)c2c(N=Nc3ccc(Nc4ccccc4)c4c(S(=O)(=O)O)cccc34)cc(S(=O)(=O)O)cc2c1`, the Potency entry was “inactive”.
As for `Nc1nc(=O)n([C@@H]2CS[C@H](CO)O2)cc1F`, the Potency entry is “inactive”.
As to `COc1ccc(C[C@@H](C)NC[C@H](O)c2ccc(O)c(NC=O)c2)cc1`, the Potency result is “inactive”.

A short description of the next assay: qHTS assay to test for compound auto fluorescence at 460 nm (blue) in HEK293 cells (AID 720678). To be noted: blue autofluorescence 405/460 nm; series mostly up to 46 µM. A digest of the protocol:
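Measured: blue fluorescence (Ex 405/Em 460 nm) of compound-treated HEK293 cells, incubated overnight at 37C with 5% CO2 and scaled to triamterene equivalents.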
Regarding `CCC(=O)O[C@@H]1CC(=O)O[C@H](C)C/C=C/C=C/[C@H](O)[C@H](C)C[C@H](CC=O)[C@H](O[C@@H]2O[C@H](C)[C@@H](O[C@H]3C[C@@](C)(O)[C@@H](OC(=O)CC)[C@H](C)O3)[C@H](N(C)C)[C@H]2O)[C@H]1OC`, the Potency result was “inactive”.
In the case of `CCCCC(=O)OCC(=O)[C@]1(O)Cc2c(O)c3c(c(O)c2[C@@H](O[C@H]2C[C@H](NC(=O)C(F)(F)F)[C@H](O)[C@H](C)O2)C1)C(=O)c1c(OC)cccc1C3=O`, the Potency result was “inactive”.
`[O]=[Bi][O][Bi]=[O]`: the Potency result is “inactive”.
Take `CC[C@@]1(O)C[C@H](O[C@H]2C[C@H](N(C)C)[C@H](O[C@H]3C[C@H](O)[C@H](O[C@H]4CCC(=O)[C@H](C)O4)[C@H](C)O3)[C@H](C)O2)c2c(cc3c(c2O)C(=O)c2c(O)cccc2C3=O)[C@H]1C(=O)OC`: the Potency entry was “inactive”.
Regarding `CC(C)N=c1cc2n(-c3ccc(Cl)cc3)c3ccccc3nc-2cc1Nc1ccc(Cl)cc1`, the Potency result was “inactive”.
The same measure, in the same setting: with `CC(=C\c1ccccc1)/C=C1/SC(=S)N(CC(=O)O)C1=O` the entry was “inactive”.
On the same count and under the same terms, with `CO[C@H]1C[C@H](O[C@@H]2/C(C)=C/C[C@@H]3C[C@@H](C[C@]4(CC[C@H](C)[C@@H](C5CCCCC5)O4)O3)OC(=O)[C@@H]3C=C(C)/C(=N/O)[C@H]4OC/C(=C\C=C\[C@@H]2C)[C@]43O)O[C@@H](C)[C@@H]1O` the entry was “inactive”; with `CC(C)(C)c1ccc(CN2CCN(C(c3ccccc3)c3ccc(Cl)cc3)CC2)cc1` (stereo not given), “inactive”.
Same read-out and setting: with `CCCCCCCCCCCCCC[n+]1ccc(C)cc1` the entry was “inactive”; with `Cc1cc(Nc2ccccc2C(=O)O)ccc1Cl`, “inactive”; with `CN1CCN(CCC=C2c3ccccc3Sc3ccc(S(=O)(=O)N(C)C)cc32)CC1`, “inactive”.
As to `CCC(=O)c1ccc2c(c1)N(CCCN1CCN(CCO)CC1)c1ccccc1S2`, the Potency entry was “inactive”.
As to `CC1CCCC1`, the Potency result was “inactive”.
On the same count and under the same terms, with `O=C(O)c1c(Cl)c(Cl)c(Cl)c(Cl)c1-c1c2cc(I)c(=O)c(I)c-2oc2c(I)c(O)c(I)cc12` the entry was “inactive”; with `C=C1C(=O)O[C@H]2[C@H]1CC/C(C)=C\CC[C@@]1(C)O[C@@H]21`, “inactive”; with `C#C[C@]1(O)CC[C@H]2[C@@H]3CCC4=C/C(=N/O)CC[C@@H]4[C@H]3CC[C@@]21CC`, “inactive”.
With `Cc1cccc(C)c1Nc1ncccc1C(=O)O`, the Potency entry is “inactive”.
The same measure, in the same setting: for `C=Cc1c(C)c2cc3nc(cc4[nH]c(cc5nc(cc1[nH]2)C(C)=C5CCC(=O)OC)c(CCC(=O)O)c4C)[C@@]1(C)C3=CC=C(C(=O)OC)[C@H]1C(=O)OC` the value was “inactive”.
In the case of `O=C1CSC2(CCN(CCCN3c4ccccc4Sc4ccc(Cl)cc43)CC2)N1`, the Potency result is “inactive”.
On the same count and under the same terms, with `Cc1ccccc1` the entry was “inactive”; with `CC(C)[C@@H](C)/C=C/[C@@H](C)[C@H]1CC[C@H]2/C(=C/C=C3\C[C@@H](O)CC[C@@H]3C)CCC[C@]12C`, “inactive”.
Take `CCCCC(C)(O)C/C=C/[C@H]1[C@H](O)CC(=O)[C@@H]1CCCCCCC(=O)OC` (stereo not given in full): the Potency result is “inactive”.
Consider `CC(=O)Nc1ccc(NC(=S)NC(=O)c2ccc(C(C)(C)C)cc2)cc1`, for which the Potency result is “inactive”.
On the same count and under the same terms, with `CC1(C)S[C@@H]2[C@H](NC(=O)C3(N)CCCCC3)C(=O)N2[C@H]1C(=O)O` the entry was “inactive”.
As to `CCCCCCCC(=O)CC[C@@H]1[C@@H](C/C=C\CCCC(=O)OC(C)C)[C@@H](O)C[C@H]1O`, the Potency entry was “inactive”.
Same read-out and setting: with `COc1ccc(C[C@H](C)NC[C@@H](O)c2ccc(O)c(NC=O)c2)cc1` the entry was “inactive”.
As for `C#C[C@]1(O)CC[C@H]2[C@@H]3CCC4=C(CCC(=O)C4)[C@H]3CC[C@@]21C`, the Potency result was “inactive”.
Consider `CO[C@@H]1[C@@H](O[C@@H]2O[C@H](C)[C@@H](O[C@H]3C[C@@](C)(O)[C@@H](OC(=O)CC(C)C)[C@H](C)O3)[C@H](N(C)C)[C@H]2O)[C@@H](CC=O)C[C@@H](C)C(=O)/C=C/C2OC2C[C@@H](C)OC(=O)C[C@H]1OC(C)=O` (stereo not given in full), for which the Potency result was “inactive”.
Turning to `CCN(CC)CCOc1ccc(-c2nc3cc(Cl)ccc3s2)cc1`, the Potency result is “inactive”.
The same measure, in the same setting: for `OCC(O)CO` the value was “inactive”; for `Cc1cc2nc3c(=O)[nH]c(=O)nc-3n(C[C@H](O)[C@H](O)[C@H](O)COP(=O)(O)OP(=O)(O)OC[C@H]3O[C@@H](n4cnc5c(N)ncnc54)[C@H](O)[C@@H]3O)c2cc1C`, “inactive”; for `CNC(C)[C@@H]1CC[C@@H](N)[C@@H](O[C@H]2[C@H](O)[C@@H](O[C@H]3OC[C@](C)(O)[C@H](NC)[C@H]3O)[C@H](N)C[C@@H]2N)O1` (stereo not given in full), “inactive”.
The same measure, in the same setting: with `NC(=O)OC[C@@H]1[C@H](NC(=O)/C(=N\OCC(=O)O)c2csc(N)n2)C(=O)N1S(=O)(=O)O` the entry was “inactive”; with `CCCCCCCCCCCCOCCCN`, “inactive”.
The same measure, in the same setting: for `O=C(O)C1CCCN1` (stereo not given) the value was “inactive”.
For `CCCCC/C=C\C/C=C\C/C=C\CCCCC(=O)O`, the Potency result was “inactive”.
As to `O=S(=O)(O)c1cc(O)c2c(N=Nc3ccc(Nc4ccccc4)c4c(S(=O)(=O)O)cccc34)cc(S(=O)(=O)O)cc2c1`, the Potency entry was “inactive”.
On the same count and under the same terms, for `Nc1nc(=O)n([C@@H]2CS[C@H](CO)O2)cc1F` the value was “inactive”.
Take `COc1ccc(C[C@@H](C)NC[C@H](O)c2ccc(O)c(NC=O)c2)cc1`: the Potency entry is “inactive”.
